Data as given in ChEMBL document CHEMBL4513216, “Probing the Open Global Health Chemical Diversity Library for Multistage-Active Starting Points for Next-Generation Antimalarials” (ACS Infect Dis, 2020).
Screen size: about 69,000 compounds; about 8,600 (12%) showed an effect of 50% or more. For the sample, strong results were picked, then their nearest neighbours and some compounds at random.

System: Plasmodium berghei
Test: Screen against P. berghei liver stage (PbLuc), transformed with Luciferase, at 10uM
Type: functional, HepG2
Details: tested at 10 uM

Going from `CC(C)CN(CCc1ccccc1)Cc1nc2c(cnn2C)c(=O)[nH]1` to `Cc1nc2ccccc2n1CCNCc1cccc(O)c1`, the INHIBITION falls from 29.2% to -57.5%.

Compared with `Cc1ccccc1CC(C)NCc1c(C)nn(C)c1N1CCOCC1` (centres undefined), `COc1ccc(C)cc1NC(=O)Nc1cnc(N2CCOCC2)nc1` is higher in INHIBITION: 13.5% for the first, 50.2% for the second.

First: CCc1ccccc1OCCN(C)C(=O)CCN1CCCCO1
Second: CCc1ccccc1OCCN(C)C(=O)CCN1CCCO1
The INHIBITION of the first is higher: 69.3% for the first, 42.4% for the second.

First: CCc1ccccc1OCCCN(C)C(=O)C1CCCN1C(N)=O (centres undefined)
Second: CCc1ccccc1OCCN(C)C(=O)CN1CCCC1
The INHIBITION of the first is lower: -40.4% for the first, 59.1% for the second.

Compared with `CN(CCCOc1ccccc1Cl)C(=O)CN1CCCCCC1=O`, `Cc1ccc(OCCN(C)C(=O)CCCN2CCCC2=O)c(C)c1` is lower in INHIBITION: 21.2% for the first, -12.6% for the second.

Compared with `O=C(Cc1csc(-c2ccccc2F)n1)NCc1cccc(C(=O)O)c1`, `Cc1cn(-c2ccccc2)nc1NS(=O)(=O)c1ccc(C(=O)O)cc1F` is lower in INHIBITION: 0.29% for the first, -20% for the second.

First: CO[C@H]1CN(S(=O)(=O)c2ccccc2F)C[C@@]12CCCO2
Second: O=C1CO[C@@H]2CN(S(=O)(=O)c3ccccc3F)C[C@H]2N1
The INHIBITION of the first is lower: 3.48% for the first, 44.4% for the second.

First: Cc1nc(N)cc(C2CCN2CCOc2ccccc2)n1 (centres undefined)
Second: CCNCCOc1ccc(-c2cc(N)nc3[nH]ccc23)cc1
The INHIBITION of the first is lower: -0.232% for the first, 59.5% for the second.

First: COc1ccnc(N2CCN(C(=O)CN3CCOCC3)CC2)n1
Second: O=C1CC[C@H]2[C@H](CCN2C(=O)c2ccc[nH]2)N1CCN1CCOCC1
The INHIBITION of the first is higher: 31.9% for the first, -14.4% for the second.

First: CC(=O)N1CCCC1c1nccnc1Nc1ncccn1 (centres undefined)
Second: O=C(c1cnc(-c2cnccn2)s1)N1CCCC1Cn1cccn1 (centres undefined)
The INHIBITION of the first is lower: -107% for the first, -21.5% for the second.

Going from `CC(C(=O)NN1CCOCC1)n1nc(C(F)(F)F)c(Cl)c1C1CC1` (centres undefined) to `O=C(Cn1nc(C(F)(F)F)c(Cl)c1C1CC1)NN1CCOCC1`, the INHIBITION falls from 74.1% to -3.11%.

Compared with `Cc1c(Cl)c(C(F)(F)F)nn1C(C)C(=O)NN1CCN(C)CC1` (centres undefined), `Cc1c(Cl)c(C(F)(F)F)nn1C(C)C(=O)NC1CCN(C)CC1` (centres undefined) is lower in INHIBITION: 35.7% for the first, 26.8% for the second.

First: CC(C(=O)O)n1nc(C(F)(F)F)c(Cl)c1C1CC1 (centres undefined)
Second: CC(C(=O)NC1CCN(C)CC1)n1nc(C(F)(F)F)c(Cl)c1C1CC1 (centres undefined)
The INHIBITION of the first is lower: 7.3% for the first, 82.4% for the second.

Compared with `Cn1ccc2ccc(C(=O)Nc3nc[nH]n3)cc21`, `CCc1ncc(C(=O)c2ccc(OC)cc2)n1C` is higher in INHIBITION: 46.4% for the first, 54.2% for the second.

Going from `CC(=O)N1CCN(C(=O)NCc2ccc(Cl)s2)CC1` to `O=C(c1ccc2c(c1)COC2)N1CCN(CCO)CC1`, the INHIBITION falls from 42% to 21.5%.

Going from `O=C1CO[C@@H]2CN(S(=O)(=O)c3ccc(F)cc3)C[C@H]2N1` to `C[C@@H]1C[C@H]2CN(S(=O)(=O)c3ccc(F)cc3)C[C@H]2O1`, the INHIBITION falls from 82.2% to 24.8%.

First: c1ncn(Cc2cn3c(n2)CN(CC2CCCC2)CC3)n1
Second: CCN(C(C)=O)c1nc(CN2CCCC2Cn2cncn2)cs1 (centres undefined)
The INHIBITION of the first is lower: -16.9% for the first, -6.44% for the second.

First: O=C(NCc1ccccc1)N1CCC2(CC(=O)N(c3ccccc3)C2)C1 (centres undefined)
Second: CCc1ccccc1CN1CCn2nc(CNC(C)=O)cc2C1
The INHIBITION of the first is lower: -14.7% for the first, 22% for the second.

Compared with `COCCN1CCC(C(=O)N(C)CCOc2ccc(C)cc2Cl)C1` (centres undefined), `COCCN1CCC(C(=O)N(C)Cc2c[nH]c3ccc(C)cc23)C1` (centres undefined) is lower in INHIBITION: 59.3% for the first, 39.9% for the second.

Going from `COCCN1CCC(C(=O)N(C)Cc2cccc(Cl)c2)C1` (centres undefined) to `COCCC(Cc1cccc(Br)c1)C(=O)NCC(N)=O` (centres undefined), the INHIBITION falls from 13.9% to 12.3%.

First: CSc1ccccc1CN1CCCn2nc(CNC(=O)N(C)C)cc2C1
Second: CSc1ccccc1CN1CCn2nc(CNC(=O)N(C)C)cc2C1
The INHIBITION of the first is lower: -19.4% for the first, 4.97% for the second.

Compared with `CC(=O)NCc1cc2n(n1)CCN(Cc1cccc(Cl)c1Cl)C2`, `CSc1ccccc1CN1CCn2nc(CNC(C)=O)cc2C1` is higher in INHIBITION: -26.8% for the first, 55.4% for the second.

Compared with `CC(=O)NCc1cc2n(n1)CCN(Cc1ccccc1OC(F)(F)F)C2`, `Cc1cc(=O)[nH]cc1C(=O)N1CCN(C)c2ccccc2C1` is lower in INHIBITION: 53.8% for the first, 42.8% for the second.

Compared with `c1ncc2c(n1)CN(Cc1nc(-c3ccsc3)no1)CC2`, `O=C(CN1CCc2sccc2C1)Nc1ccnc2ccnn12` is higher in INHIBITION: -16% for the first, 82.2% for the second.

First: NC(=O)CN(Cc1ncc(-c2ccc(F)cc2)o1)C1CCCC1
Second: Cc1ccc(NC(=O)Nc2cnc(N3CCN(C)CC3)nc2)cc1
The INHIBITION of the first is lower: -13.6% for the first, 37.4% for the second.

Going from `CSCC[C@H](NC(=O)CCn1cc(C(C)=O)c2ccccc21)C(=O)O` to `CCS(=O)(=O)NCC(Cc1cccc(F)c1)N1CCNC1=O` (centres undefined), the INHIBITION rises from -35.7% to 23.1%.

First: CC(C)c1nnc2n1CC(CNCc1ccc3c(c1)OCCO3)CC2 (centres undefined)
Second: CC(C)n1nccc1NC(=O)CN1CCc2sccc2C1
The INHIBITION of the first is lower: 17% for the first, 49.3% for the second.

Going from `COc1ccc(C)cc1NC(=O)Nc1cnc(N2CCN(C)CC2)nc1` to `Cc1ccc(NC(=O)Nc2cnc(N3CCN(C)CC3)nc2)c(Cl)c1`, the INHIBITION rises from 38.7% to 57.6%.

Compared with `COc1ccc(C)cc1NC(=O)Nc1cnc(N2CCCC2)nc1`, `COc1ccc(NC(=O)Nc2cnc(N3CCN(C)CC3)nc2)cc1Cl` is lower in INHIBITION: 45.5% for the first, 45% for the second.

Compared with `C[C@H]1C(=O)NC[C@H]2CN(Cc3ccccc3)C[C@H]21`, `Cn1nccc1NC(=O)CN1CCc2sccc2C1` is higher in INHIBITION: -9.27% for the first, 18.6% for the second.

Going from `CC(Cn1cccn1)NC(=O)Nc1ccccn1` (centres undefined) to `COc1ccc(C(=O)c2cnc(C(C)C)n2C)cc1`, the INHIBITION rises from -4.16% to 33.9%.

First: CCCc1ncc(C(=O)c2ccc(OC)cc2)n1C
Second: CCn1c(C)nnc1SCCNc1cc(OC)ncn1
The INHIBITION of the first is lower: 0.29% for the first, 22.1% for the second.

Going from `Nc1cc(-c2cc(O)cc(C(=O)O)c2)c2cc[nH]c2n1` to `CNc1cc(-c2cccc(CN)c2)c2cc[nH]c2n1`, the INHIBITION falls from 35.4% to 5.91%.

Compared with `Cc1ccc(N2CCC3(CCN(C(=O)N(C)C)CC3)CC2)nn1`, `CCN(CC)S(=O)(=O)NCC(O)c1c(Cl)cccc1Cl` (centres undefined) is lower in INHIBITION: 35.4% for the first, -20% for the second.

`CC(C)(CCS(C)(=O)=O)CNC(=O)NC1CCCC1(C)C` (centres undefined) showed an INHIBITION of -21.9%.
